Laboratory results as given in the supplement of paper PMC11417369.
The full ranking holds about 25,000 sequences; the median of “ln(normalized median fluorescence intensity)” is about 6.7, and the highest 2% start at about 10. The entries come from a sample that favours the highest values as a whole.

System: PfHDP1 homeodomain (GST-tagged)
Experiment: gcPBM binding intensity (ln(normalized median fluorescence intensity)); higher = stronger DNA binding
Outline: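 Binding intensity is the highest Masliner-normalised natural-log median intensity over replicate spots in either probe orientation. To obtain it, GST-tagged P. falciparum DNA-binding domains made in E. coli were incubated for 1 h on an Agilent 4 × 180k array of primer-extended double-stranded 36-bp intergenic genomic probes plus negative controls. Detection used Alexa488 anti-GST antibody with scanning at 488 nm.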

How did the “gcPBM binding intensity (ln)” value turn out when “TTACAAGTAAAAGGTACACACATTATAAATACAAAT [CACACA_site4752]” was run?
Its value is 6.93.

Which “gcPBM binding intensity (ln)” value does the source give for “ATATATATATAAAGTTGTACATTTTTTATTTTTTCA [XGTACX_site7847]” here?
Its value is 8.52.

“AATTATATAACAAATTGTACGAATGAAAATATTATT [XGTACX_site4237]” was tested. Which “gcPBM binding intensity (ln)” value did it give?
The value was 6.79.

Which “gcPBM binding intensity (ln)” value does the source give for ATTATCAATATGAAGGTGCATTTAAATAATATTTAC here?
The value was 9.62.

How did the “gcPBM binding intensity (ln)” value turn out when “ACATAAATAAATTAATGTACATATATATTTGTATAT [XGTACX_site3160]” was run?
The value was 6.32.

“ACATAAAATAAATATACACACATATGTATATATTAT [CACACA_site3041]” was tested. Which “gcPBM binding intensity (ln)” value did it give?
The value was 6.59.

Which “gcPBM binding intensity (ln)” value does the source give for “TATAATATAATTAAAAGTACTTAAAAAAGAATGAAA [XGTACX_site1157]” here?
Its value is 6.99.

Which “gcPBM binding intensity (ln)” value does the source give for ATATTTTATGTAAAGGTGCAAAACAACATTAAAAAA here?
Its value is 9.97.

How did the “gcPBM binding intensity (ln)” value turn out when “ATCCCCATAAAAAATACACACAAATATTTATACATA [CACACA_site1001]” was run?
Its value is 6.79.

How did the “gcPBM binding intensity (ln)” value turn out when “TATAATTATTTTTTCACACATATGTATTTATATATA [CACACA_site4205]” was run?
Its value is 7.05.

“TAATATGAATATATATGTACATACAATTTGTTATAT [XGTACX_site5815]” was tested. Which “gcPBM binding intensity (ln)” value did it give?
The value was 6.55.

Which “gcPBM binding intensity (ln)” value does the source give for “AATTAAAAAATTTATGCACACTTTAAAAAAAAAAAA [CACACA_site5962]” here?
Its value is 9.66.

How did the “gcPBM binding intensity (ln)” value turn out when ATTTTTTTCTTAGGAGTGCACTTATATTTATTTTAT was run?
The value was 10.3.

“TGTATAAAAGTTTATACACACATTTGATATATTTCA [CACACA_site6606]” was tested. Which “gcPBM binding intensity (ln)” value did it give?
The value was 6.58.

“TTTTGAATATTTGGTCGTACGTAAAAATAGATAATT [XGTACX_site5755]” was tested. Which “gcPBM binding intensity (ln)” value did it give?
The value was 6.75.

For “TTCCTCTTAATATGTGCACACTAAATTATAACCTAA [CACACA_site5751]”, which “gcPBM binding intensity (ln)” value is on record?
The value was 11.3.

With TTTCGTAATATGCGTGTGCACAATGAGTCCATATCT as the sequence, how does the “gcPBM binding intensity (ln)” value read?
The value was 10.9.

How did the “gcPBM binding intensity (ln)” value turn out when “ATATATATATATAATGCACACATTATGAATTATGTA [CACACA_site3384]” was run?
Its value is 10.8.

“AATGCTATCATTAATGCACACATTTAAAATTAATAT [CACACA_site3548]” was tested. Which “gcPBM binding intensity (ln)” value did it give?
Its value is 10.

With “ATATCTATAATAAATACACACATTTATATAGATAAA [CACACA_site7518]” as the sequence, how does the “gcPBM binding intensity (ln)” value read?
The value was 6.38.

For “GTGCTAAAAGTATATGCACACACATATATATGCACA [CACACA_site8472]”, which “gcPBM binding intensity (ln)” value is on record?
Its value is 10.6.

How did the “gcPBM binding intensity (ln)” value turn out when “TTATGATAATTTTGCACACACTTAGGAAAAATTATG [CACACA_site4949]” was run?
The value was 10.9.

“TTAGTAAATACATTTGCACACATTATTTTTTAACAT [CACACA_site5448]” was tested. Which “gcPBM binding intensity (ln)” value did it give?
Its value is 10.7.

Which “gcPBM binding intensity (ln)” value does the source give for “AATTATATAAGCCACGCATGTGTGCATAAAAATACA [TGCATGCA_site114]” here?
Its value is 10.9.

Which “gcPBM binding intensity (ln)” value does the source give for “TTTCTAATTTATATCACACACATATATTTATAGTAA [CACACA_site6280]” here?
The value was 6.53.

With “AATCATATTAGTATGGTGCAATATATATATAAATAT [GTGCAC_site9800]” as the sequence, how does the “gcPBM binding intensity (ln)” value read?
The value was 10.5.

With “TGTCCTTATTTGCACACACACATATAAGAAATTTAA [CACACA_site7485]” as the sequence, how does the “gcPBM binding intensity (ln)” value read?
Its value is 10.5.

Which “gcPBM binding intensity (ln)” value does the source give for “TATTTCAAATGTTATGTGCACATATTAATCCTACTT [GTGCAC_site9738]” here?
Its value is 10.7.

How did the “gcPBM binding intensity (ln)” value turn out when “TTTTGTTTAGTGTATTGTACAATATATCTTTATTTT [XGTACX_site5163]” was run?
Its value is 6.52.

With “GAAATTAAATGACATACACACTATATTATAGATTTT [CACACA_site7468]” as the sequence, how does the “gcPBM binding intensity (ln)” value read?
Its value is 6.23.

Which “gcPBM binding intensity (ln)” value does the source give for “ATATATATATATTGCACACATATAAATATATATATT [CACACA_site807]” here?
Its value is 10.6.

With GACAATTATATGTAGGTGCATATACAAATTTTTTAA as the sequence, how does the “gcPBM binding intensity (ln)” value read?
Its value is 9.14.

With “AATACAAACCAAAAAGTAAATACATCAACATGATCA [CACACA_negctrl_site140]” as the sequence, how does the “gcPBM binding intensity (ln)” value read?
Its value is 6.26.

For “TAGAAATATATAAATTGTACATGTTTGTATAATATA [XGTACX_site2097]”, which “gcPBM binding intensity (ln)” value is on record?
The value was 6.44.

With “TTACATGCTAAAATTTGTACATATATGATAAATATT [XGTACX_site2648]” as the sequence, how does the “gcPBM binding intensity (ln)” value read?
Its value is 6.47.

“ATATTACACATATATGCACACATTGTAGTTATTTAT [CACACA_site8843]” was tested. Which “gcPBM binding intensity (ln)” value did it give?
The value was 8.92.

For “TGTGTGTGTATATGTGTGCACATATAAAATAGAAGA [GTGCAC_site9714]”, which “gcPBM binding intensity (ln)” value is on record?
The value was 10.5.

How did the “gcPBM binding intensity (ln)” value turn out when TATATATATATATGTATGCACTTTAATTTTATAAGG was run?
Its value is 9.31.

Which “gcPBM binding intensity (ln)” value does the source give for “AAAAAAAAAATTAATTGTACTAAAAAAATATTATAT [XGTACX_site8903]” here?
The value was 6.41.

How did the “gcPBM binding intensity (ln)” value turn out when “ATATGCACTCATTGTGCACACGCATATTACGAAAAG [CACACA_site2637]” was run?
Its value is 11.6.

For “ATAAAATATATATGCACACACATATATATTTCATAC [CACACA_site3547]”, which “gcPBM binding intensity (ln)” value is on record?
Its value is 10.2.

For “GTTTTATTTATTTCATGTACACAAAAAAGGTTTTAA [XGTACX_site6525]”, which “gcPBM binding intensity (ln)” value is on record?
Its value is 6.97.

Which “gcPBM binding intensity (ln)” value does the source give for “AAAAAAAAAAAAAGGTGTACATGCAAAATAAATTCT [XGTACX_site4592]” here?
Its value is 6.48.

“TACTTATTTGATTGGGTGCATATATATAGTATGTAT [GTGCAC_site9845]” was tested. Which “gcPBM binding intensity (ln)” value did it give?
The value was 9.2.

How did the “gcPBM binding intensity (ln)” value turn out when “TTCTCTATAAATGCTGCACACACATTTAATTATTTA [CACACA_site8828]” was run?
Its value is 8.06.

How did the “gcPBM binding intensity (ln)” value turn out when “TTATGGTGCAACATTATGCACACCGTTAAATAACTA [CACACA_site3846]” was run?
Its value is 11.4.

For “TTGTTTTTCTTTGAATGTACTTAATGATTTCCAATT [XGTACX_site2499]”, which “gcPBM binding intensity (ln)” value is on record?
The value was 6.44.

TATAAATTAAAATGTGTGCACTAAATTGAAATAGAA was tested. Which “gcPBM binding intensity (ln)” value did it give?
The value was 10.6.

How did the “gcPBM binding intensity (ln)” value turn out when “TTTATTATACAAAATTGTACTTTATAATTTTATGTA [XGTACX_site5846]” was run?
The value was 6.31.

“TTTTTTTATATTTTTAGTACACATTGGTATATATAT [XGTACX_site4114]” was tested. Which “gcPBM binding intensity (ln)” value did it give?
Its value is 6.77.

How did the “gcPBM binding intensity (ln)” value turn out when “TAATAATTATTGCACGCACACAAAAACCTATAGATT [CACACA_site2931]” was run?
Its value is 10.6.
